Results: the supplement of paper PMC13380429

System: Vero E6 infected with SARS-CoV-2
Test: inhibition of SARS-CoV-2 cytopathic effect; higher = more antiviral protection, active = above 15
Conditions: 48 h

Measured: inhibition of SARS-CoV-2 cytopathic effect

COc1cc2c(NC3CCN(C4CCCCC4)CC3)nc(N3CCCN(C(C)C)CC3)nc2cc1OCCCN1CCCCC1
inactive: 1 nM -0.42% | 8.33 nM 1.56% | 100 nM 0.26% | 833.33 nM -2.24% | 10000 nM 15%

CN(C)CC[C@@H](c1ccc(Cl)cc1)c1ccccn1 [chlorphenamine]
inactive: 1 nM 0.315% | 8.33 nM 1.98% | 100 nM -0.53% | 833.33 nM 0.17% | 10000 nM -5.02%

CCCN(CCC)CCc1ccc(OC)c(OCCc2ccccc2)c1
inactive: 1 nM -1.09% | 8.33 nM -0.82% | 100 nM 0.93% | 833.33 nM 0.13% | 10000 nM -2.05%

C[C@]12CC[C@@H]3c4ccc(O)cc4CC[C@H]3[C@@H]1CC[C@@H]2O [estradiol]
inactive: 1 nM 1.43% | 8.33 nM 2.24% | 100 nM -0.69% | 833.33 nM -2.04% | 10000 nM -1.69%

CCCC[C@@H](C=O)NC(=O)[C@H](CC(C)C)NC(=O)OCc1ccccc1 [calpeptin]
active: 10000 nM 66.9%
inactive: 1 nM -1.61% | 8.33 nM -1.53% | 100 nM -2.86% | 833.33 nM 14.7%

O=[N+]([O-])c1cccc2c(Br)n[nH]c12 [3-bromo-7-nitroindazole]
inactive: 1 nM 0.35% | 8.33 nM 2.23% | 100 nM 0.07% | 833.33 nM -3.48% | 10000 nM -0.25%

COc1cc(O)c(C(=O)c2ccccc2)cc1S(=O)(=O)O [sulisobenzone]
inactive: 1 nM 1.82% | 8.33 nM 1.76% | 100 nM -0.05% | 833.33 nM -2.93% | 10000 nM 1.98%

NS(=O)(=O)c1nn2cc(-c3ccccc3)nc2s1
inactive: 1 nM 8.11% | 8.33 nM 1.76% | 100 nM 0.85% | 833.33 nM 0.07% | 10000 nM 0.7%

C=CCN1CC[C@]23CCCC[C@H]2[C@H]1Cc1ccc(O)cc13 [levallorphan]
inactive: 1 nM -1.28% | 8.33 nM 0.72% | 100 nM -1.34% | 833.33 nM -1.26% | 10000 nM -3.54%

CC(=O)OC[C@H](N)C(=O)O [O-acetyl-L-serine]
inactive: 1 nM 0.15% | 8.33 nM 1.11% | 100 nM 1.58% | 833.33 nM 1.65% | 10000 nM -0.72%
